Reference: PubChem BioAssay (Tox21)
Where “and” joins values, the source holds several entries; their conditions need not be identical. Identical values can stand only once. Results filed as inconclusive are left out. Unmarked numbers belong to inactive results. Calls of active or inactive are those of the source. The call rests on the fitted dose curve; in most records, active means well fitted inhibition curve with a large enough effect in the repeat runs; inconclusive means weak or mixed curves, or effect the other way; inactive means no such curve, though single readings can be large or run the other way.

Target: Nuclear receptor subfamily 1 group I member 3 (Homo sapiens) (UniProt Q14994)
Sequence (Q14994 whole entry, looked up): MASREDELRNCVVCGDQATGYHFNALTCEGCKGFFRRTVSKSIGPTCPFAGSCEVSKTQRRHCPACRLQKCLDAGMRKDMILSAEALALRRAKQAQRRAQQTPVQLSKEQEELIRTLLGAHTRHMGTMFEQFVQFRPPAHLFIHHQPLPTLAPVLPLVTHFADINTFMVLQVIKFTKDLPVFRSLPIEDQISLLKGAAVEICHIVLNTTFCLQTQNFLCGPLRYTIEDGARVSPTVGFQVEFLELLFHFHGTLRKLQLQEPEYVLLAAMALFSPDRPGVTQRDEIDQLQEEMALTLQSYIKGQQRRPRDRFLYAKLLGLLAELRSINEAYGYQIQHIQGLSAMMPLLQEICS
Assay: qHTS assay to identify small molecule antagonists of the constitutive androstane receptor (CAR) signaling pathway (AID 1224838);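 further: HepG2 cells stably expressing hCAR with CYP2B6 luciferase reporter stimulated by CITCO; nearly all actives have a fitted effect of over 40% in size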
Settings: HepG2-CYP2B6-hCAR luciferase, CITCO-stimulated, 24 h; series mostly up to 92.4 µM; activity, negative = inhibition: at the top concentration
From the text: U.S. Tox21 Program National Center for Advancing Translational Sciences [NCATS] NIH Chemical Genomics Center [NCGC] U.S. Environmental Protection Agency [EPA] National Institutes of Environmental Health Sciences [NIEHS] National Toxicology Program [NTP] U.S. Food and Drug Administration [FDA] Tox21 Assay Overview: The constitutive androstane receptor (CAR) is a nuclear receptor which regulates multiple drug metabolizing enzymes (DMEs) and transporters. Activating CAR will generally increase the transcription and subsequent translation of CYP2B6 and CYP3A4. These two DMEs represent about 50% of the drug metabolizing potential in the body. When CAR is deactivated, the metabolizing potential in the body will decrease, subsequently increasing the toxicity in the body or lowering the therapeutic potential of a pro-drug. Recently, there have also been studies performed indicating CARs role in energy metabolism and cancer therapy. Therefore, inhibiting CARs activity could have a potential effect on diabetes and cancer. Identifying environmental toxins and compounds which modulate CAR, through the use of the Tox21 10K compound collection, will be an important step in determining the toxicity and potential therapeutic effects these factors will have on the human body.
Tox21 Assay Protocol Summary: A double-stable (hCAR and CYP2B6-2.2kb) transfected cell line, derived from human hepatoma (HepG2) cells, was utilized for the duration of the quantitative high-throughput screens. The HepG2-CYP2B6-hCAR cells suspended in DMEM culture medium supplemented with 10% FBS, 5 ug/mL blasticidin, 0.5 mg/mL geneticin, 100 U/mL penicillin and 100 ug/mL streptomycin were dispensed at 2500 cells/4 uL/well in 1536-well white solid bottom plates using a Multidrop Combi. After the assay plates were incubated at 37 C/5% CO2 for 4 hrs, 23 nL of compounds at 15 concentrations (from 5-48 columns) or positive control (from 1 to 4 columns) were transferred to the assay plates using a Pintool station. One uL of CITCO, was added using a Flying Reagent Dispenser to generate a final concentration of 50 nM CITCO inside each well. After a 24 hr incubation period at 37 C/5% CO2, four uL of ONE-Glo reagent was added into the assay plates using a Flying Reagent Dispenser. After a 30 min incubation period at room temperature, the luminescence intensity in the assay plates was measured using a ViewLux plate reader.
On the % scale 0 is the no-effect control and ±100 the full control effect; potency means the concentration at half of the fitted maximal effect.

In order of falling “activity, negative = inhibition” value:
1. O=[N+]([O-])c1cc([N+](=O)[O-])c2ccccc2c1  236%
2. Fc1ccc(Oc2ccnc3cc(Cl)cc(Cl)c23)cc1  199%
3. O=[N+]([O-])c1c2ccccc2cc2ccccc12  188%
4. CC(=O)c1ccc(-c2ccccc2)cc1  106%
5. O=C(NC(=O)c1c(F)cccc1F)Nc1cc(Cl)c(OC(F)(F)C(F)F)c(Cl)c1  77.8%
6. Nc1ccc(Cc2ccc(N)c(Cl)c2)cc1Cl  41.8%
7. NC(=O)CCl  32.3%
8. CC(C)(C)C(O)C(Oc1ccc(-c2ccccc2)cc1)n1cncn1 (stereo not given)  24.3%
9. CC(C)CCCCCCCOP(=O)(Oc1ccccc1)Oc1ccccc1  18.3%
10. N#Cc1ccc(O)cc1  15.4%
11. [Cl][Sb]([Cl])[Cl]  12.4%
12. Cc1ccc(C(=O)Cl)cc1  10.6%
13. C1CCC2CCCCC2C1 (stereo not given)  9.85%
14. COP(N)(=S)OC  5.84%
15. Oc1ccccc1Br  1.68%
16. N#CNC#N  0.474%
17. c1ccc(OCC2CO2)cc1 (stereo not given)  -5.21%
18. O=[N+]([O-])c1cc(Cl)ccc1Cl  -6.83%
19. ClC1=C(Cl)[C@]2(Cl)[C@H]3[C@H]([C@H]4C=C[C@H]3C4)[C@@]1(Cl)C2(Cl)Cl  -9.29%
20. CCCN(CC)CC1COC2(CCC(C(C)(C)C)CC2)O1 (stereo not given)  -9.57%
21. Cc1cc(C(C)(C)c2cc(C)c(O)c(C)c2)cc(C)c1O  -13.6%
22. Cl/C=C\CCl  -18.6%
23. CC[C@H]1C[C@@H]2C[C@H]3c4[nH]c5ccc(OC)cc5c4CCN(C2)[C@@H]13  -21.3%
24. CC(C)(C)c1ccc(CSc2cnn(C(C)(C)C)c(=O)c2Cl)cc1  -21.4%
25. CC1(C)[C@H](C(=O)O[C@H](C#N)c2cccc(Oc3ccccc3)c2)[C@@H]1/C=C(\Cl)C(F)(F)F  -23.9%

In order of rising “activity, negative = inhibition” value:
1. O=C1NCN(c2ccccc2)C12CCN(CC1COc3ccccc3O1)CC2 (stereo not given)  29.3% [at 42.5 µM]
2. O=c1oc2ccccc2c(O)c1Cc1c(O)c2ccccc2oc1=O  43.3% [at 42.5 µM]
3. Clc1ccc(CO/N=C(\Cn2ccnc2)c2ccc(Cl)cc2Cl)c(Cl)c1  119% [at 42.5 µM]

In the case of `C[CH2][Hg][N]1C(=O)C2C(C1=O)C1(Cl)C(Cl)=C(Cl)C2(Cl)C1(Cl)Cl` (stereo not given), the Potency is reported as 11.6 µM (active).
`S=C(SSC(=S)N1CCCCC1)N1CCCCC1` was tested, and the Potency was 0.376 µM (active).
With `C[C@]12CC[C@H](O)C[C@H]1CC[C@@H]1[C@@H]2C[C@@H](O)[C@]2(C)[C@@H](C3=CC(=O)OC3)CC[C@]12O` the Potency was 1.22 µM (active).
For `C[C@@H]1O[C@@H](O[C@H]2C[C@@H](O)[C@]3(CO)[C@H]4[C@H](O)C[C@]5(C)[C@@H](C6=CC(=O)OC6)CC[C@]5(O)[C@@H]4CC[C@]3(O)C2)[C@H](O)[C@H](O)[C@H]1O`, the Potency was 146 nM (active) and 168 nM (active).
In the case of `CCCCCCCCCCCCCCCC[N+](C)(C)C`, the Potency is reported as “inactive”.
With `Clc1ccc(COC(Cn2ccnc2)c2ccc(Cl)cc2Cl)cc1` (stereo not given) the Potency was 54.3 µM (active) and 29.8 µM (active).
`O=C(CCCN1CCC2(CC1)C(=O)NCN2c1ccccc1)c1ccc(F)cc1` was tested, and the Potency was 7.5 µM (active).
For `C[C@H]1O[C@@H](O[C@H]2[C@@H](O)C[C@H](O[C@H]3[C@@H](O)C[C@H](O[C@H]4CC[C@@]5(C)[C@H](CC[C@@H]6[C@@H]5CC[C@]5(C)[C@@H](C7=CC(=O)OC7)CC[C@]65O)C4)O[C@@H]3C)O[C@@H]2C)C[C@H](O)[C@@H]1O`, the Potency was 77.4 nM (active) and 422 nM (active).
For `C[C@H]1CC[C@@H]2[C@@H](C)[C@H]3[C@H](C[C@H]4[C@@H]5CC=C6CC(O[C@@H]7O[C@H](CO)[C@H](O)[C@H](O[C@@H]8O[C@H](CO)[C@@H](O)[C@H](O)[C@H]8O)[C@H]7O[C@H]7O[C@@H](C)[C@H](O)[C@@H](O)[C@H]7O)CC[C@]6(C)[C@H]5CC[C@]34C)N2C1` (stereo not given in full), the Potency was 22.4 µM (active).
With `O=C/C(Cl)=C(/Cl)C(=O)O` the Potency was “inactive”.
For `c1ccc(Nc2ccc3ccccc3c2)cc1`, the Potency was “inactive”.
`c1ccc2c(c1)OCC(C1=NCCN1)O2` (stereo not given) was tested, and the Potency was 21.1 µM (active).
